According to PubChem BioAssay (EPA / NIEHS):
The source holds several records for some structures; these can differ, active in one and inactive in another. Activity calls are given as the source filed them. The calls were made as follows: active = hit-call score of the fitted dose curve at least 0.9, where 1 is the maximum; inactive = score below 0.9.

experiment: ATG_CRE_CIS: Attagene CIS-FACTORIAL HepG2 Assay for human cAMP Responsive Element (CRE) binding protein 3 (AID 2282926); details: HepG2 CRE cis-reporter, Attagene multiplexed mRNA; actives raise or lower the signal
Procedure: ATG_CIS is a cell-based, multiplexed-readout assay that uses HepG2, a human liver cell line, with measurements taken at 24 hours after chemical dosing in a 24-well plate.ATG_CRE_CIS is one of 52 assay component(s) measured or calculated from the ATG_CIS assay. It is designed to make measurements of mRNA induction, a form of inducible reporter, as detected with fluorescence intensity signals by Reverse transcription polymerase chain reaction (RT-PCR) and Capillary electrophoresis technology.Data from the assay component ATG_CRE_CIS was analyzed into 1 assay endpoint. This assay endpoint, ATG_CRE_CIS, was analyzed with bidirectional fitting relative to DMSO as the negative control and baseline of activity. Using a type of inducible reporter, measures of mRNA for gain or loss-of-signal activity can be used to understand the reporter gene at the transcription factor-level as they relate to the gene CREB3. Furthermore, this assay endpoint can be referred to as a primary readout, because this assay has produced multiple assay endpoints where this one serves a reporter gene function. To generalize the intended target to other relatable targets, this assay endpoint is annotated to the dna binding intended target family, where the subfamily is basic leucine zipper.
Human liver HepG2 cells are transiently transfected with multiple reporter transcription units (MRTUs) in 6-well plates using FuGene 6 reagent (Roche; 3 ml FuGene/1 mg DNA). The MRTU constructs are regulated by a cis-regulating element (promoter). […] A major difference between the CIS and TRANS system is that in CIS activities of endogenous TFs are measured, whereas the TRANS assay evaluates changes in activities of exogenous, chimeric NR-Gal4 proteins. […] At the end of 24 hour incubation, total RNA was isolated using TriZol reagent (Invitrogen). The isolated RNA is then reverse-transcribed using oligo(dT) primer and Mo-MLV reverse transcriptase (Invitrogen) with DNAse I (Ambion) treatment for 30 min. The one-tenth of the produced cDNA was amplified by PCR using Taq DNA polymerase (Invitrogen) and two reporter sequence-specific primers. The PCR products were fluorescently labeled by primer extension with 6-arboxyfluorescein (6-FAM) 5'-labeled reporter sequence-specific primer (2 min at 95 C, 20 s at 68 C and 10 min at 72 C) and these products were digested with 5U of HpaI (New England Biolabs) for 2h at 37 C. The fragments were purified using Qiaquick PCR columns (Qiagen), analyzed on an ABI 3130xL genetic analyzer (Applied Biosystems) with peak positions identified by using a set of X-rhodamine (ROX)-labeled MapMarker1000 molecular weight standards (BioVentures). The raw capillary electrophoresis data was processed using Attagraph software (Attagene).

| Structure (SMILES) | outcome | AC50 |
| --- | --- | --- |
| Cc1cc(=O)oc2cc(O)ccc12 | inactive | – |
| OCC(CO)(CBr)CBr | inactive | – |
| CC(C)(C)C1CCCCC1O (stereo not given) | inactive | – |
| CCCCCCC(C)(C)C(=O)O | inactive | – |
| FC(F)=C(F)C(F)(F)C(F)(F)C(F)(F)C(F)F | inactive | – |
| C=CC(C)(CCC=C(C)C)OC(C)=O (stereo not given) | inactive | – |
| Cc1cncc(C)c1 | inactive | – |
| O=C(Nc1cccc([N+](=O)[O-])c1)c1cc2ccccc2cc1O | inactive | – |
| CC=O | inactive | – |
| O=C(O)CCC(F)(F)C(F)(F)C(F)(F)C(F)(F)C(F)(F)C(F)(F)F | inactive | – |
| Oc1cc2ccccc2cc1O | inactive | – |
| C=CC(=O)OCCC(F)(F)C(F)(F)C(F)(F)C(F)(F)C(F)(F)C(F)(F)F | inactive | – |
| C=Cc1ccc(O)c(OC)c1 | inactive | – |
| CCCCCCCCCC=CCC1CC(=O)OC1=O (stereo not given) | inactive | – |
| CCOC=O | inactive | – |
| FCOC(C(F)(F)F)C(F)(F)F | inactive | – |
| CCOCCOCC | inactive | – |
| CCCCCCCCCCCCCCC | inactive | – |
| CCCCC(CC)C(=O)O (stereo not given) | inactive | – |
| COC(=O)CC(C(C)=O)C(=O)OC (stereo not given) | inactive | – |

| Structure (SMILES) | outcome | AC50 |
| --- | --- | --- |
| Nc1cc(Cl)c(-c2cc(Cl)c(N)cc2Cl)cc1Cl | inactive | – |
| CCCCCCCCC1CCC(=O)O1 (stereo not given) | inactive | – |
| CCCCCCCC(OC)OC | inactive | – |
| CC1=CC(=O)c2ccccc2C1=O | inactive | – |
| O=C1OC(=O)c2cc(-c3ccc4c(c3)C(=O)OC4=O)ccc21 | inactive | – |
| Clc1ccc(Nc2nnc(Cc3ccncc3)c3ccccc23)cc1 | inactive | – |
| CCc1cccc(CC)c1N(COC)C(=O)CS(=O)(=O)O | inactive | – |
| CCCCCCCCCCCC[N+](C)(C)CCCCCCCCCCCC | inactive | – |
| NC(C(F)(F)F)C(F)(F)F | inactive | – |
| COCC1CCC(CO)CC1 (stereo not given) | inactive | – |
| Cc1[nH]nc2c1N=C(c1ccccc1Cl)c1cc([N+](=O)[O-])ccc1N2 | inactive | – |
| O=S(=O)(c1ccc(OCc2ccccc2)cc1)c1ccccc1O | – | 14.9 µM (active) |
| CCN(CC)CC | inactive | – |
| CN(CCO)S(=O)(=O)C(F)(F)C(F)(F)C(F)(F)C(F)(F)C(F)(F)C(F)(F)C(F)(F)C(F)(F)F | inactive | – |
| CC1CCC(C(=O)O)CC1 (stereo not given) | inactive | – |
| O=C(NCc1ncc(C(F)(F)F)cc1Cl)c1c(Cl)cccc1Cl | inactive | – |
| CNNCc1ccc(C(=O)NC(C)C)cc1 | inactive | – |
| CCCCCCc1ccc(N)cc1 | inactive | – |
| C=C(c1ccc(C(=O)O)cc1)c1cc2c(cc1C)C(C)(C)CCC2(C)C | inactive | 31.9 µM (active) |
